# Measured values from PubChem BioAssay (NCATS).
# Inconclusive results are not listed. Where a call stands in place of a potency, no number is given. More than one record can exist for a structure, and the calls need not agree. The source made the active and inactive calls. Unless noted, calls come from the whole dose curve; as a rule, active = well fitted curve in the direction sought with a large enough effect; inconclusive = small, poorly fitted or top-dose-only effect, or another doubt; inactive = no such curve, though single readings can be large; an effect the other way counts as inactive or inconclusive.
# Columns and labels:
# [1] = molecular target: Thioredoxin reductase 1, cytoplasmic (Rattus norvegicus) (UniProt O89049); experiment: qHTS Assay for Substrates of Mammalian Selenoprotein Thioredoxin Reductase 1 (TrxR1) (AID 488772);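 note: NADPH fluorescence in the first read after selenite addition and not the 8 min delta; series mostly up to about 57 µM; a drop in NADPH fluorescence below the no-compound background marks a TrxR1 substrate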
# Thioredoxin reductase 1, cytoplasmic (Rattus norvegicus), sequence (O89049 whole entry, looked up): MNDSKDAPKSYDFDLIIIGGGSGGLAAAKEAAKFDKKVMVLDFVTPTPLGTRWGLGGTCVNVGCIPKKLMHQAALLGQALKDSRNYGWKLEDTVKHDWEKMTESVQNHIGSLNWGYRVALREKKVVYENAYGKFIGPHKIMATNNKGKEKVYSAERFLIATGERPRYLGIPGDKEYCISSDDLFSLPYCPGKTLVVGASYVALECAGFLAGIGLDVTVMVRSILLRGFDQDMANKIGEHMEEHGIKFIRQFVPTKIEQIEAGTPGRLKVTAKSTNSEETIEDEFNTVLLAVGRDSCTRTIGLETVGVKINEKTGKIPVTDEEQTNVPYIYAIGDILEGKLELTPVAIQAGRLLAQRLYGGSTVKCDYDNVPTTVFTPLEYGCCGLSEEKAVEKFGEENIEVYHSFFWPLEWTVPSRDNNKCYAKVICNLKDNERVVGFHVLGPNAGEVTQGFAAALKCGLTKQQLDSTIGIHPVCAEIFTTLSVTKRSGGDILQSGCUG
# Summary of the method: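 Quantitative HTS in Tris-HCl buffer at pH 7.5 with EDTA and Tween-20, using rat TrxR1, 400 uM NADPH and 400 uM selenite (final). A fall in initial NADPH fluorescence relative to background marked substrate behaviour.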
# [2] = molecular target: Thioredoxin reductase 1, cytoplasmic (Rattus norvegicus) (UniProt O89049); experiment: qHTS Assay for Inhibitors of Mammalian Selenoprotein Thioredoxin Reductase 1 (TrxR1) (AID 488773); details: Potency: inhibition;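 note: drop in NADPH fluorescence over an 8 min run after selenite addition; series mostly up to about 57 µM; nearly all actives have a fitted effect of over 40% in size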
# Summary of the method: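 Steps: enzyme (90 nM) plus NADPH (400 uM final), 5 min at ~22 deg C; compound added, 15 min; selenite (400 uM final) added; fluorescence followed for 8 min. Concentration-response curves derived from the normalized delta values.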
# [3] = molecular target: Flap endonuclease 1 (Homo sapiens) (UniProt P39748); experiment: qHTS Validation Assay for the Inhibitors of Human Flap endonuclease 1 (FEN1) (AID 488816); note: potency is the fitted concentration of half-maximal effect
# Flap endonuclease 1 (Homo sapiens), sequence (P39748 whole entry, looked up): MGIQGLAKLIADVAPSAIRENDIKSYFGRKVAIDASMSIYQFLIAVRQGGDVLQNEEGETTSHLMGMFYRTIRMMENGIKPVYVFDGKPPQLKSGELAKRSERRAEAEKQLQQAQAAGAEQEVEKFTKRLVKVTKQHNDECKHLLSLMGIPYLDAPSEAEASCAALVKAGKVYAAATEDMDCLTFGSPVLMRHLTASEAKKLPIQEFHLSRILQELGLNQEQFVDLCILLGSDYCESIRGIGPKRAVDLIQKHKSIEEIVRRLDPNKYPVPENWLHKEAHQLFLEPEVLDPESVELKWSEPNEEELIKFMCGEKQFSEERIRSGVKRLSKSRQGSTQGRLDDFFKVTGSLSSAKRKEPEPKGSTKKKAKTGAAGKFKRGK
# Summary of the method: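 Readings taken at 0 and 15 min after starting the reaction with 50 nM (final) substrate supplied the signal. Compounds had first sat with 10 nM FEN1 reagent for 15 min at room temperature. Values come from Hill-equation concentration-response fits.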
# [4] = molecular target: M-phase phosphoprotein 8 (Homo sapiens) (UniProt Q99549); experiment: qHTS Validation Assay for Inhibitors for MPP8 Chromodomain Interactions with Methylated Histone Tails (AID 488949); note: nearly all actives have a fitted effect of over 55% in size; note: potency is the fitted concentration of half-maximal effect
# M-phase phosphoprotein 8 (Homo sapiens), sequence (Q99549 whole entry, looked up): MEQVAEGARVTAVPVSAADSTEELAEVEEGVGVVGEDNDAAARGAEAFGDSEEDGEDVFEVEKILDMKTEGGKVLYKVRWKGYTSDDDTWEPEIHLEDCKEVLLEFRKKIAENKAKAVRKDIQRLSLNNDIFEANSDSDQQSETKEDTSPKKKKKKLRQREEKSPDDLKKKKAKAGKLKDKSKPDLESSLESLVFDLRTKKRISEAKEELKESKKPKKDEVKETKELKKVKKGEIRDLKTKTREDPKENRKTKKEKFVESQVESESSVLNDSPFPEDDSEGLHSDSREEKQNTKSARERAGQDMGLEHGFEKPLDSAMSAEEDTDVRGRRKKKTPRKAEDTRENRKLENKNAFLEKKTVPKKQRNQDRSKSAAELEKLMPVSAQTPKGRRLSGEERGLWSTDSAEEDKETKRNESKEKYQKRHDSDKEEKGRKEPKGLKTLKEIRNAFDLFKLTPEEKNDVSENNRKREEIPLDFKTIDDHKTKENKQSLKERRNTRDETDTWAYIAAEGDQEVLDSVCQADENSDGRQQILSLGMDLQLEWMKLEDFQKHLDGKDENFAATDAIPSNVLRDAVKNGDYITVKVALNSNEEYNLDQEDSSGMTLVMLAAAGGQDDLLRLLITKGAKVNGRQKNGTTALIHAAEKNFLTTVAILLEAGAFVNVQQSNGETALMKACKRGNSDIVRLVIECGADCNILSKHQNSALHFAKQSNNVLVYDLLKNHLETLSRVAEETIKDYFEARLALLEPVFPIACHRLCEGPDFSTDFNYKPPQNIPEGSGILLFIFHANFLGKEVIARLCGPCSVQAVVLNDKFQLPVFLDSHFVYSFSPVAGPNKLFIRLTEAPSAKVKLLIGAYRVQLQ
# Summary of the method: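 MPP8 (50 nM) was preincubated with biotinylated H3(1-18)K9me3 peptide (50 nM) in PBS pH 7.4, 0.01% Tween-20 for 30 min at room temperature, then with compounds for 30 min; binding was detected by AlphaScreen.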
# [5] = molecular target: Methanococcus maripaludis chaperonin (MmCpn) (UniProt Q6LX38); experiment: High-Throughput Screening for Modulators of Cytosolic Chaperonin Activity: MmCpn Primary Screen (AID 488978);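 note: 50 nM MmCpn enzyme hydrolysing 30 µM ATP at 37 °C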
# Methanococcus maripaludis chaperonin (MmCpn), sequence (Q6LX38 1-543): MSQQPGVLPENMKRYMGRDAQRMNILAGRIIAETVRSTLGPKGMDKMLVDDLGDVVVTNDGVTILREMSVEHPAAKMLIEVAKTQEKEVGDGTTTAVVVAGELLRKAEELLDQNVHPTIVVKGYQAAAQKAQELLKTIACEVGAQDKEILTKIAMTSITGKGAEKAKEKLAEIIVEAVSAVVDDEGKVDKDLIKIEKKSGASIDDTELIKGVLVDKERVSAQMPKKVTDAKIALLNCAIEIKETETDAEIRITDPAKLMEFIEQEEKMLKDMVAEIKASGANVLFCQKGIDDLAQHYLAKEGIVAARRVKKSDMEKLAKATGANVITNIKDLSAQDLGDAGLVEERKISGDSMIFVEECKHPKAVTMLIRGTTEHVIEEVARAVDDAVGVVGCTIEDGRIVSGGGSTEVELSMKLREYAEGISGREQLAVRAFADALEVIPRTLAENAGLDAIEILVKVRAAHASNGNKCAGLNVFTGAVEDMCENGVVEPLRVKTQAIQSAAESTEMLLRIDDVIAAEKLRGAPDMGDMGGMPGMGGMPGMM
# Summary of the method: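 MmCpn (50 nM final) was preincubated with compound 5 min at RT, then 30 uM ATP (final) was added and the reaction ran 10 min at 37C. ADP produced was detected by Transcreener HTRF (ex 320 nm; em 590/665 nm).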
# [6] = molecular target: D(1A) dopamine receptor (Homo sapiens) (UniProt P21728); experiment: HTS Assay for Allosteric Agonists of the Human D1 Dopamine Receptor: Primary Screen for Potentiators (AID 488982)
# D(1A) dopamine receptor (Homo sapiens), sequence (P21728 whole entry, looked up): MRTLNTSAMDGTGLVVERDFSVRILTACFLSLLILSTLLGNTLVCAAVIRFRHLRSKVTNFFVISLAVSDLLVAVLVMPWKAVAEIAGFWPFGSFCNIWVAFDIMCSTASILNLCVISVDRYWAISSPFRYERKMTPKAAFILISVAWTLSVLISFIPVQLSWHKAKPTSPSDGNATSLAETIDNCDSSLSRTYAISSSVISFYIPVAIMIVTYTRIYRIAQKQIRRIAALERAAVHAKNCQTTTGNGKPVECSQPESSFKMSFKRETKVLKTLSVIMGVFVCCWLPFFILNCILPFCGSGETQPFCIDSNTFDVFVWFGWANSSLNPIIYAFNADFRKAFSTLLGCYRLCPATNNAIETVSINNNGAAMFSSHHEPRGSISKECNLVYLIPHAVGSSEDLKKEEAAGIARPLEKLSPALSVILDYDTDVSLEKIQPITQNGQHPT
# Summary of the method: (§1)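 Calcium flux in an inducible, force-coupled HEK293 Trex D1 line (overnight at 30 C): agonist mode is the 180 s kinetic read after compound; potentiator mode is the following 180 s read after dopamine at EC20.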
# [7] = molecular target: D(1A) dopamine receptor (Homo sapiens) (UniProt P21728); experiment: HTS Assay for Allosteric Agonists of the Human D1 Dopamine Receptor: Primary Screen for Antagonists (AID 488983);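 note: calcium flux response to an EC80 dopamine challenge measured with no-wash dye; nearly all actives have a fitted effect of over 65% in size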; note: potency is the fitted concentration of half-maximal effect
# Summary of the method: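 Tetracycline-induced HEK293 T-REx D1 line, force-coupled to calcium flux, read with no-wash calcium dye. Compound added after 10 s baseline, read 180 s for agonism, then EC80 dopamine added and read a further 180 s.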
# [8] = Validation screen for small molecules that induce genotoxicity in human embryonic kidney (HEK293T) cells expressing luciferase-tagged ELG1 (AID 493106); note: potency is the fitted concentration of half-maximal effect
# Summary of the method: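 HEK293T cells expressing luciferase-tagged ELG1, 2,000 cells/well, exposed to compound 16 hr at 37 °C, 5% CO2. Luciferase read after ONE-Glo, 30 min at room temperature; increased signal indicates genetic stress.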
# [9] = qHTS for Inhibitors of Cell Surface uPA Generation: Validation Assay (AID 493164)
# Summary of the method: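 RAW 264.7 cells (4000/well) were plated overnight, then exposed for 18 h at 37 C, 5% CO2 to compounds in a 7-point 1:5 titration (2.45 nM–38.3 uM final). Intracellular ATP was read by ATP-Lite luminescence.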
# [10] = molecular target: Transient receptor potential cation channel subfamily V member 1 (Homo sapiens) (UniProt Q8NER1); experiment: HTS Assay for Compounds that Act as Enhancers of the Vanilloid Receptor 1 (AID 488979)
# Summary of the method: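 Calcium influx kinetics via Fluo-8 (480/520 nm) in TRPV1-expressing cells, 2000/well cultured overnight at 35.5C. Compound-alone read 3 min (agonist phase), followed by EC20 capsaicin challenge for 2 min (enhancer phase).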
# [11] = molecular target: Thyrotropin receptor (Homo sapiens) (UniProt P16473); experiment: qHTS Assay for Antagonists of the Thyroid Stimulating Hormone Receptor (AID 488980); note: series mostly up to about 58 µM
# Thyrotropin receptor (Homo sapiens), sequence (P16473 whole entry, looked up): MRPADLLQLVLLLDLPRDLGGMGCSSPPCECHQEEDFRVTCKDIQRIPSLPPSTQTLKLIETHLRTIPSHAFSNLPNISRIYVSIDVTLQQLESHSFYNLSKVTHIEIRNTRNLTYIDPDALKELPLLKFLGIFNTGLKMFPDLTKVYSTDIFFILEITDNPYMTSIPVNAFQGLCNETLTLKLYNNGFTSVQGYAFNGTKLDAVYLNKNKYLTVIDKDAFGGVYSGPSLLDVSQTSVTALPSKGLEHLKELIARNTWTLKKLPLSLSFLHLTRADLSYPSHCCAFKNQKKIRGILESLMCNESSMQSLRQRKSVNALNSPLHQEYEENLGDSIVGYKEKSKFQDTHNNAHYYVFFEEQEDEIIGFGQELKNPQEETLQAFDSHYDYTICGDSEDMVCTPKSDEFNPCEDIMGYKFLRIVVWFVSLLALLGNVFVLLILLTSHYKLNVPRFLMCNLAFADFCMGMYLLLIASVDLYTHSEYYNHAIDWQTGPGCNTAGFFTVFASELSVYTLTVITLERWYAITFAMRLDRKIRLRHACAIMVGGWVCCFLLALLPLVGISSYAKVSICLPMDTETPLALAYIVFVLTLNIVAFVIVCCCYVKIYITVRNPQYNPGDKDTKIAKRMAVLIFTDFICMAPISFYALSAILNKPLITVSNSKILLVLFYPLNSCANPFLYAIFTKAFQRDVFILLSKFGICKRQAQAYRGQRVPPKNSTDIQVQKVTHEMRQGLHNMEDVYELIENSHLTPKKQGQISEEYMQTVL
# Summary of the method: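 HEK293 cells transfected with human TSHR, suspended in HEPES-buffered HBSS with 70 uM RO 20-1724, were treated with compounds plus TSH at EC80 (4 nM final). cAMP was measured by competitive HTRF (cryptate anti-cAMP antibody, cAMP-d2 acceptor).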
# [12] = molecular target: Thyrotropin-releasing hormone receptor (Homo sapiens) (UniProt P34981); experiment: qHTS for Small Molecule Agonists and Allosteric Enhancers of Human TRH Receptor: Validation Screen for Agonists (AID 493127;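 active = calcium activation more than 3 SD above the typical response in the agonist read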); details: TRH receptor agonist cell assay; at 2 µM; stronger effect = higher value
# Thyrotropin-releasing hormone receptor (Homo sapiens), sequence (P34981 whole entry, looked up): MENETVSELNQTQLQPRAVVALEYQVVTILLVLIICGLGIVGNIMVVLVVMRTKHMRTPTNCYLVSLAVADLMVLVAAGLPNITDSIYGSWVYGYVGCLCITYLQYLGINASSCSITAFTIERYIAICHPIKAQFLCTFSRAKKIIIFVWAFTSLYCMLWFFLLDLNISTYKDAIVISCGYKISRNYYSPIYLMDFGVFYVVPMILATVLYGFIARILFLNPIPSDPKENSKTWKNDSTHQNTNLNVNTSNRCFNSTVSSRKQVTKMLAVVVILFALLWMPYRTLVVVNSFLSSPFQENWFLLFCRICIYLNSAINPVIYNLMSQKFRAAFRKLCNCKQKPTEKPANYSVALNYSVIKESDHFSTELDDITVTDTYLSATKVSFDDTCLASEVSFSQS
# Summary of the method: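 TRHR cells loaded with fluo-8 calcium dye; FDSS kinetic fluorescence (Ex 480/Em 530) read at 1 s/cycle after 23 nL compound addition. Agonist-mode calcium response recorded before the 10 nM TRH (EC20) addition.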
# [13] = Nrf2 qHTS screen for inhibitors: Validation (AID 493153; active = well fitted inhibition curve with a large enough effect in the main read-out, with a control signal flat, not every such curve was filed as active); details: Potency: luciferase luminescence; viability change: measured here: cytotoxicity max response
# Summary of the method: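 A549 cells carrying ARE-firefly luciferase reporter, 5000 cells/well in 5% FBS OPTI-MEM, treated with compound over a concentration series for 18-24 h at 37 C. Luciferase luminescence gave Nrf2 activity; CellTiter-Fluor fluorescence gave viability.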
# [14] = molecular target: Galactokinase (Homo sapiens) (UniProt P51570); experiment: qHTS Validation Assay for Inhibitors of Human Galactokinase (GALK) (AID 493189)
# Galactokinase (Homo sapiens), sequence (P51570 whole entry, looked up): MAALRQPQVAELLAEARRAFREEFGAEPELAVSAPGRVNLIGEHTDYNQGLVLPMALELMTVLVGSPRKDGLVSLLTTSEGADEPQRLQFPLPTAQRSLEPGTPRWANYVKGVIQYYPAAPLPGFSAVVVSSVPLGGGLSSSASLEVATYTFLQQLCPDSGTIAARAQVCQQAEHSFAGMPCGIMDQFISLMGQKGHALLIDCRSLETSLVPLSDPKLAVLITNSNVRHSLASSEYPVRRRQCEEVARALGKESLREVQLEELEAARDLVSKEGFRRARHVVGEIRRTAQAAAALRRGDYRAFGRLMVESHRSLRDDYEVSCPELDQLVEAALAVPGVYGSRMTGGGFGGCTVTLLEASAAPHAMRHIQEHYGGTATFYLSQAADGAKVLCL
# Summary of the method: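 GALK (5 nM) with 35 uM ATP and 100 uM galactose in HEPES pH8.0, MgCl2, NaCl, DTT, BSA; 1 h at room temperature. Residual ATP read by Kinase-Glo Plus luminescence after 10 min.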
# [15] = molecular target: ATP-dependent 6-phosphofructokinase (Trypanosoma brucei brucei) (UniProt O15648); experiment: qHTS Assay to Find Inhibitors of T. brucei phosphofructokinase: hit validation (AID 492961);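 note: luminescence reports ADP formed as PFK phosphorylates fructose-6-phosphate with ATP; series mostly up to about 51 µM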
# ATP-dependent 6-phosphofructokinase (Trypanosoma brucei brucei), sequence (O15648 whole entry, looked up): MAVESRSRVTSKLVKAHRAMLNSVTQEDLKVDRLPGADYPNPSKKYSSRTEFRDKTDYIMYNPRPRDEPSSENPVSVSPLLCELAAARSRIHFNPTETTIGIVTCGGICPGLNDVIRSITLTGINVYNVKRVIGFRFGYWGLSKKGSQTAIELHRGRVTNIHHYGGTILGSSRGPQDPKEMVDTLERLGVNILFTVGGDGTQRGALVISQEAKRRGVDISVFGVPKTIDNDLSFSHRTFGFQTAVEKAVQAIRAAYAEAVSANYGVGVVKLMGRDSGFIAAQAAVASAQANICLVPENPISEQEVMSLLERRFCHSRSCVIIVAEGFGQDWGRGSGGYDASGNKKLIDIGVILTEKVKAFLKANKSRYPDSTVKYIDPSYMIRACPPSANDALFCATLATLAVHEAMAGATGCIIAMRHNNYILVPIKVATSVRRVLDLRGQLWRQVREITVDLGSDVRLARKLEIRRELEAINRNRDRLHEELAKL
# Summary of the method: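 Measures ADP output of PFK (1.25 nM) at 0.1 mM ATP, 0.5 mM F6P, pH 8.0 TEA buffer with 5 mM MgCl2. No-enzyme wells define full inhibition; uninhibited enzyme wells define zero.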
# [16] = molecular target: Chromobox protein homolog 1 (Homo sapiens) (UniProt P83916); experiment: qHTS Validation Assay for Inhibitors of HP1-beta Chromodomain Interactions with Methylated Histone Tails (AID 488953); note: nearly all actives have a fitted effect of over 50% in size; note: potency is the fitted concentration of half-maximal effect
# Chromobox protein homolog 1 (Homo sapiens), sequence (P83916 whole entry, looked up): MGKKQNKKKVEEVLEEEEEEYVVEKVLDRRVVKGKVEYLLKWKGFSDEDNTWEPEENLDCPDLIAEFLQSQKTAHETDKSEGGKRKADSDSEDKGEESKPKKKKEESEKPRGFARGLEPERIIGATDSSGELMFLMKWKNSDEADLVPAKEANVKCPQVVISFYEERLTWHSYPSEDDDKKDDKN
# Summary of the method: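 HP1-beta (50 nM) preformed 30 min with biotinylated H3(1-18)K9me3 peptide (50 nM) in PBS pH 7.4, 0.01% Tween-20. Compounds added for 30 min at room temperature. Complex disruption read by AlphaScreen with streptavidin donor/nickel chelate acceptor beads (10 ug/mL each).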
# [17] = molecular target: ATPase family AAA domain-containing protein 5 (Homo sapiens) (UniProt Q96QE3); experiment: Validation screen for small molecules that inhibit ELG1-dependent DNA repair in human embryonic kidney (HEK293T) cells expressing luciferase-tagged ELG1 (AID 493107);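 note: cells co-treated with the DNA-damaging agent 5-fluorouridine alongside compound; series mostly up to about 46 µM; inhibitors lower the ELG1-luciferase luminescence signal; nearly all actives have a fitted effect of over 70% in size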
# Summary of the method: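 HEK293T cells expressing luciferase-tagged ELG1, 2,000 per well, treated with 5-fluorouridine plus compound for 16 h at 37 C. ONE-Glo luminescence after 30 min at room temperature reports ELG1 reporter level.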
# [18] = molecular target: D(1A) dopamine receptor (Homo sapiens) (UniProt P21728); experiment: HTS Assay for Allosteric Agonists of the Human D1 Dopamine Receptor: Primary Screen for Agonists (AID 488981)
# Summary of the method: as §1
smiles,measurement,setting,value
CC(C)ON([C@@H](C(=O)NO)C(C)C)S(=O)(=O)c1ccc(-c2ccccc2)cc1,Potency,[1],inactive
same,Potency,[2],inactive
same,Potency,[3],inactive
same,Potency,[4],inactive
same,outcome,[5],inactive
same,Potency,[6],inactive
same,Potency,[7],inactive
same,Potency,[8],inactive
same,outcome,[9],inactive
COc1ccc(NC(=O)/C=C/c2ccc(Cl)cc2)cc1,Potency,[1],inactive
same,Potency,[2],inactive
same,Potency,[3],inactive
same,Potency,[4],inactive
same,outcome,[5],inactive
same,outcome,[10],inactive
same,outcome,[11],inactive
same,Potency,[6],inactive
same,Potency,[7],inactive
same,Potency,[8],2.59 µM (active)
same,activation,[12],1.19% (inactive)
same,Potency,[13],inactive
same,viability change,[13],-1.36%
same,outcome,[9],inactive
same,Potency,[14],inactive
O=C(/C=C/c1ccc(O)cc1)c1ccc(O)cc1O,Potency,[1],inactive
same,Potency,[3],inactive
same,Potency,[4],inactive
same,outcome,[5],inactive
same,outcome,[10],inactive
same,outcome,[11],inactive
same,Potency,[7],inactive
same,Potency,[8],8.2 µM (active)
same,activation,[12],-5.19% (inactive)
same,Potency,[13],inactive
same,viability change,[13],-0.936%
same,outcome,[9],inactive
same,Potency,[14],inactive
O=C1CN(/N=C/c2ccc([N+](=O)[O-])o2)C(=O)N1,outcome,[15],inactive
O=C1NC(=O)/C(=C/c2ccc(-c3ccc(F)cc3O)o2)S1,Potency,[1],inactive
same,Potency,[3],26.7 µM (active)
same,Potency,[16],39.8 µM (active)
same,outcome,[5],inactive
same,outcome,[9],inactive
O=C(Nc1ccc(C(=O)O)c(O)c1)c1ccccc1,outcome,[15],inactive
CN=c1nc(-c2ccccc2)n(-c2ccccc2)s1,Potency,[1],inactive
same,Potency,[3],inactive
same,Potency,[4],4.47 µM (active)
same,Potency,[16],12.6 µM (active)
same,outcome,[10],inactive
same,outcome,[11],inactive
same,Potency,[7],11.2 µM (active)
same,activation,[12],13% (inactive)
same,outcome,[9],inactive
same,Potency,[14],inactive
O=c1[nH]c2cc([N+](=O)[O-])c([N+](=O)[O-])cc2[nH]c1=O,Potency,[1],inactive
same,Potency,[2],inactive
same,Potency,[4],inactive
same,Potency,[16],inactive
same,outcome,[10],inactive
same,outcome,[11],inactive
same,Potency,[6],inactive
same,Potency,[7],inactive
same,Potency,[8],inactive
same,Potency,[17],inactive
same,Potency,[13],inactive
same,viability change,[13],0.435%
same,outcome,[9],inactive
same,Potency,[14],inactive
Nc1cc(-c2ccncc2)c[nH]c1=O,outcome,[15],inactive
C=CCN1C(=O)C(CC(C)C)NC1=S (stereo not drawn),outcome,[15],inactive
O=C1CN(/N=C/c2ccc(-c3ccc([N+](=O)[O-])cc3)o2)C(=O)N1,outcome,[15],inactive
CN1CCc2ccccc2Cc2[nH]c3ccccc3c2CC1,Potency,[1],inactive
same,Potency,[3],inactive
same,Potency,[4],50.1 µM (active) and inactive
same,outcome,[10],inactive
same,outcome,[11],inactive
same,Potency,[18],inactive
same,Potency,[7],0.355 µM (active)
same,Potency,[8],inactive
same,activation,[12],0.5% (inactive)
same,Potency,[13],inactive
same,viability change,[13],-10.2%
same,outcome,[9],inactive
same,Potency,[14],inactive
CC(N)C(=O)OC(C)(C)Cc1ccc(Cl)cc1 (stereo not drawn),Potency,[1],inactive
same,Potency,[2],inactive
same,Potency,[7],inactive
same,Potency,[8],inactive
same,Potency,[13],inactive
same,viability change,[13],7.67%
same,outcome,[9],inactive
Oc1cc(O)cc(/C=C/c2ccc(O)c(O)c2)c1,Potency,[1],inactive
same,Potency,[3],0.844 µM (active)
same,Potency,[4],39.8 µM (active)
same,Potency,[16],44.7 µM (active)
same,outcome,[5],inactive
same,outcome,[10],inactive
same,outcome,[11],inactive
same,Potency,[18],inactive
same,Potency,[7],inactive
same,Potency,[8],3.66 µM (active)
same,outcome,[9],inactive
same,Potency,[14],inactive
